From paper PMC7819943, “Rice protein-binding microarrays: a tool to detect cis-acting elements near promoter regions in rice”
Whole data set: some 35,000 sequences, median “fluorescence intensity (a.u.)” near 10,000, cut for the highest 2% near 52,000. The sample holds the highest values, similar sequences and a random draw of the others, so the mix is not that of the screen.

Target: T1, OsWOX13 (Oryza sativa, UniProt Q5QMM3 1-267)
T1 sequence: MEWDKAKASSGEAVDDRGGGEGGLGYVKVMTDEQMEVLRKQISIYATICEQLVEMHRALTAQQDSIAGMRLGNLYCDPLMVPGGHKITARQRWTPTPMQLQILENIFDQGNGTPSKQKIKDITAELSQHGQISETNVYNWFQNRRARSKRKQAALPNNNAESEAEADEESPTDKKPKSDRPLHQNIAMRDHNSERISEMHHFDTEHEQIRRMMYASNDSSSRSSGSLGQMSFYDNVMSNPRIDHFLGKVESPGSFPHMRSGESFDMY
Assay: protein-binding microarray (RPBM); PBS, 2% BSA, 51.3 ng/ul salmon testes DNA, 50 uM zinc acetate, 200 nM TF, 25 C, 1 h; high values mean tight binding
Settings: protein: recombinant; tags: N-terminal polyhistidine and DsRed monomer fusion (pET32a); label: CyDye5-dUTP incorporated in the synthesized complementary strand; 3' TTTTT single-stranded linker to array surface; dsDNA, one strand shown
In short: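 Binding signal is defined as the fluorescence intensity of each feature in arbitrary units, read on an Axon 4000B scanner. Transcription factors with N-terminal polyhistidine and DsRed fusions came from E. coli BL21-CodonPlus and were purified on Ni–NTA. They were incubated at 200 nM for 1 h at 25 °C on a custom Agilent array that had been made double-stranded with Cy5-dUTP, with 50 µM zinc acetate present, and the array was washed.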

Going from “CGAAATTATAATGATTAAACAAAATTGATCGATATAACTACGGAGTCACCTAGTGCAG” to “AAAATATATAATTATTATTTATTTTATTATGACATGATATCGGAGTCACCTAGTGCAG”, the binding signal falls from 41000 fluorescence intensity (a.u.) to 17400 fluorescence intensity (a.u.).

First: ATTGATTTAATGAAAATAATTTAATATTATAAATATTACTCGGAGTCACCTAGTGCAG
Second: TGTAATTGATAAATATAAATTTACTTTAGGCATGTTTGATCGGAGTCACCTAGTGCAG
The binding signal of the first is lower: 35700 fluorescence intensity (a.u.) for the first, 55700 fluorescence intensity (a.u.) for the second.

First: ATGTAAATTACTTTTAGGCTTTATTGAATTACTTTTATATCGGAGTCACCTAGTGCAG
Second: TCACATTGATATTAATTAATCTAGATAAATATATATATGTCGGAGTCACCTAGTGCAG
The binding signal of the first is lower: 7630 fluorescence intensity (a.u.) for the first, 17200 fluorescence intensity (a.u.) for the second.

First: GTGGTTGTATTAAATATATTGATAGTTAGGTATATGAATACGGAGTCACCTAGTGCAG
Second: ATGATTGATTGTAAATTAGGTTGAATAATTGATATATACTCGGAGTCACCTAGTGCAG
The binding signal of the first is lower: 4110 fluorescence intensity (a.u.) for the first, 54800 fluorescence intensity (a.u.) for the second.

Going from “TTAAATAAATTACTTTTAAATTAATAAAATGTTTGAATATCGGAGTCACCTAGTGCAG” to “GTCTCGATATAATTATGAATTTTGAAATATATAAACCCATCGGAGTCACCTAGTGCAG”, the binding signal rises from 5500 fluorescence intensity (a.u.) to 8250 fluorescence intensity (a.u.).

First: ATAATAATTGATAGGTAACCATGATTATCGATAAAACCATCGGAGTCACCTAGTGCAG
Second: ATATAATTGATAATAAATCAGGGCATGACATGTCACATATCGGAGTCACCTAGTGCAG
The binding signal of the first is higher: 59000 fluorescence intensity (a.u.) for the first, 56400 fluorescence intensity (a.u.) for the second.

Going from “TTGTATTTGTTAATGGAATGCTGATTGGTGCACAGCAAACCGGAGTCACCTAGTGCAG” to “ATTAAATTTGGGCTAACTGGCCTCCACACATCCCATATAACGGAGTCACCTAGTGCAG”, the binding signal falls from 29900 fluorescence intensity (a.u.) to 11000 fluorescence intensity (a.u.).

Going from “GATAAATTACGATAATACCCCTATACGAATTATTATCTCTCGGAGTCACCTAGTGCAG” to “TGTTTTGATTGTTTCTTATTACTCCCTCCGATTATAAATACGGAGTCACCTAGTGCAG”, the binding signal rises from 12900 fluorescence intensity (a.u.) to 25500 fluorescence intensity (a.u.).

First: TCCGATTGATTACCTTCTATAAATACCTCACCCCACCCCTCGGAGTCACCTAGTGCAG
Second: CAGATGATTAGTAATGTTAATTATGAATAAACTTGCACGCCGGAGTCACCTAGTGCAG
The binding signal of the first is higher: 57600 fluorescence intensity (a.u.) for the first, 51800 fluorescence intensity (a.u.) for the second.

First: AATATTATTTATATGTAATTACATAAGTAATATGTAATTTCGGAGTCACCTAGTGCAG
Second: TAAATTGGCTATTACATTAGTTATAAATGATTTGGAGCTACGGAGTCACCTAGTGCAG
The binding signal of the first is lower: 9490 fluorescence intensity (a.u.) for the first, 34400 fluorescence intensity (a.u.) for the second.

First: CTAAATTGATTATACATGATTTAGAGTTAGTAGTTAGCTACGGAGTCACCTAGTGCAG
Second: ATTGATAATTAGTTCACCGAAGTAGTAGGGCGCGACACGCCGGAGTCACCTAGTGCAG
The binding signal of the first is higher: 59600 fluorescence intensity (a.u.) for the first, 15900 fluorescence intensity (a.u.) for the second.

Going from “AGCTATTAGTAGATTGGCTATAAATGAATTGGAGTTAGTACGGAGTCACCTAGTGCAG” to “ATTGATTAGTAGTAATTAATTAGTTATAAACTACACGCGCCGGAGTCACCTAGTGCAG”, the binding signal rises from 14900 fluorescence intensity (a.u.) to 58700 fluorescence intensity (a.u.).

First: GTGCAAGGATAATTGGTGATTATATTAGTGTATATTTAAGCGGAGTCACCTAGTGCAG
Second: ATTGATTTACGGGATTGAAGTTAGTATAATTACATGTAAGCGGAGTCACCTAGTGCAG
The binding signal of the first is lower: 18200 fluorescence intensity (a.u.) for the first, 53600 fluorescence intensity (a.u.) for the second.

Compared with “CCTCCTGTTAACTCGTATCACCTCCCTCCCTCACTGAACCCGGAGTCACCTAGTGCAG”, “ATAAAGACTGTTCAATCATGATGAAGCTTTACGTAAGCGGCGGAGTCACCTAGTGCAG” is higher in binding signal: 7850 fluorescence intensity (a.u.) for the first, 34900 fluorescence intensity (a.u.) for the second.

Compared with “TTTACAAACACGCAAATTAAAATTTTATTTATACAATTAACGGAGTCACCTAGTGCAG”, “GTACCAATTTAATTTATGTATCAATAAGAACATATCATGTCGGAGTCACCTAGTGCAG” is higher in binding signal: 4180 fluorescence intensity (a.u.) for the first, 22800 fluorescence intensity (a.u.) for the second.

Compared with “TCAGCTTATTGACTTATATGATTTATAAGCCAATGGATTTCGGAGTCACCTAGTGCAG”, “CTGATTAGCATGCAGGATAGGAACTGATCTGTACTTGTCGCGGAGTCACCTAGTGCAG” is higher in binding signal: 11100 fluorescence intensity (a.u.) for the first, 22300 fluorescence intensity (a.u.) for the second.

Going from “ACTAATTTCATAACTCTCCTGGAAACCGTGAGATGAATCTCGGAGTCACCTAGTGCAG” to “GATGATGATGAGGAGGATGACCAGGATGGTGGAGACTGGGCGGAGTCACCTAGTGCAG”, the binding signal falls from 6360 fluorescence intensity (a.u.) to 4950 fluorescence intensity (a.u.).

Compared with “GTAATTGCGGCCCATTAACCTAAATGGGCCGATCGAGTGGCGGAGTCACCTAGTGCAG”, “AAATTTATGTAATTATTATTTATTTTATTGTGACTTGATTCGGAGTCACCTAGTGCAG” is higher in binding signal: 4580 fluorescence intensity (a.u.) for the first, 8590 fluorescence intensity (a.u.) for the second.

Going from “CTCGAGGTCAAATCTTGATTAATTATGCTAATTAACGCGACGGAGTCACCTAGTGCAG” to “ACAATTAACTAATAATAATTAGTGATTACTTATCTTGATTCGGAGTCACCTAGTGCAG”, the binding signal rises from 16800 fluorescence intensity (a.u.) to 45300 fluorescence intensity (a.u.).

Going from “TAGGTGATTAGTTGATTAATTAATCTTGAGCTCCTCCTAACGGAGTCACCTAGTGCAG” to “CCCACAATTAATTGGGCCTAATGGATCGGTGCCCTTGTGGCGGAGTCACCTAGTGCAG”, the binding signal falls from 58800 fluorescence intensity (a.u.) to 53600 fluorescence intensity (a.u.).

Compared with “CCCAATTAATTACAATGGGCCACACGCTCGTGGCCCAACTCGGAGTCACCTAGTGCAG”, “TTCTGAATGTGATTGAATTAATTGGACTTGCGTTGACCTTCGGAGTCACCTAGTGCAG” is higher in binding signal: 10900 fluorescence intensity (a.u.) for the first, 59500 fluorescence intensity (a.u.) for the second.

Compared with “ATGATTGCTTAAGAATAATTGGTGACTTGCTACGAATGTGCGGAGTCACCTAGTGCAG”, “GAGAGATGATGGGCTGGTTTGGTTTGAGGCCTAAATTAGGCGGAGTCACCTAGTGCAG” is lower in binding signal: 51300 fluorescence intensity (a.u.) for the first, 3660 fluorescence intensity (a.u.) for the second.

Going from “TTCCTTTGATTGATCATGAGGTGGGCTGGGGCTGAGATGGCGGAGTCACCTAGTGCAG” to “TGAATGATTGCTCTTGTGCTAAGAGAATAGACTTTATCCCCGGAGTCACCTAGTGCAG”, the binding signal falls from 59400 fluorescence intensity (a.u.) to 32000 fluorescence intensity (a.u.).

Going from “TCGGTATTGTGATTGAGGGGTAAGAGTAAGTTTCGGCCACCGGAGTCACCTAGTGCAG” to “TTAATTGTAAGTTTAACTATTGCTACTTCGCTTGCAGCGTCGGAGTCACCTAGTGCAG”, the binding signal falls from 18700 fluorescence intensity (a.u.) to 13600 fluorescence intensity (a.u.).

First: AATCATGGCGTAATTAGGCTTAAAAGATTCGTCTCGCAATCGGAGTCACCTAGTGCAG
Second: TTATCCAAAACGTCAATTAATATAGAACTAGAGTGAGTACCGGAGTCACCTAGTGCAG
The binding signal of the first is lower: 3620 fluorescence intensity (a.u.) for the first, 4500 fluorescence intensity (a.u.) for the second.

Going from “TTAATTGATTGAATCACATCCTTCCGGATTGTTTTGATCCCGGAGTCACCTAGTGCAG” to “ACTTAATTATTGTTATGATTCATTCATGCATAAAGCGGTGCGGAGTCACCTAGTGCAG”, the binding signal rises from 40800 fluorescence intensity (a.u.) to 55700 fluorescence intensity (a.u.).

First: TGTTGATTGTTGTGTTTAATTGGAGATTGACTATTGAATCCGGAGTCACCTAGTGCAG
Second: GCTCTAATAATTGAATAATTTGATTTGTTTTATTTAAATCCGGAGTCACCTAGTGCAG
The binding signal of the first is higher: 60200 fluorescence intensity (a.u.) for the first, 30100 fluorescence intensity (a.u.) for the second.

Going from “GATTTAATTTATTTTGGTAATGATTTGTGGATGATTTTGGCGGAGTCACCTAGTGCAG” to “TTAATTGATTGATTGATTGATTAATCCGTTGTGAATCTAACGGAGTCACCTAGTGCAG”, the binding signal rises from 31600 fluorescence intensity (a.u.) to 61500 fluorescence intensity (a.u.).

Going from “GAGTTATGATTTGTTACAATAATTGTAACTTATTGTAAAGCGGAGTCACCTAGTGCAG” to “TGCGTGATTGTTGGGATTATTTTATTAATTGATCCAATGGCGGAGTCACCTAGTGCAG”, the binding signal rises from 27900 fluorescence intensity (a.u.) to 57200 fluorescence intensity (a.u.).

Compared with “CATTCATATTGATGTTAATAAATTAATATAGATATATATGCGGAGTCACCTAGTGCAG”, “AGTTATTGACAGTGACTAATCTACCTAATCCGTAGATTAACGGAGTCACCTAGTGCAG” is higher in binding signal: 3590 fluorescence intensity (a.u.) for the first, 12500 fluorescence intensity (a.u.) for the second.

First: TTATACATCCAAATTTGATTGTTGCGTGCTTATTTTGTTGCGGAGTCACCTAGTGCAG
Second: CCATCACATCCGTTGGCCTAATTGATTTGTGAAGCATCAACGGAGTCACCTAGTGCAG
The binding signal of the first is higher: 13700 fluorescence intensity (a.u.) for the first, 4240 fluorescence intensity (a.u.) for the second.
